Out of some 5,500 compounds screened, about 2,000 (36%) were called active. Not shown: some 18% with an inconclusive outcome. Rule as the data show it: active = normalized growth mostly below about 0.91 (no sharp cut-off); inconclusive = no clear call, values can overlap the other calls; inactive = mostly above about 0.92. The list shows a part of the results.
Assay: chemical genetic growth profiling, strain panel (AID 1159580);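 also: tested at 20 µM; growth read once vehicle control cultures reached saturation at 30 °C; 1 = growth at the plate median or of vehicle wells; lower values mean less growth of the strain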
Conditions: growth OD

Measured: normalized growth

COC1C(O)C(O)C(O)[C@@H](O)C1O (some centres undefined)
inactive: S. cerevisiae deletion strains, locus YJR066W, strain TOR1, active compounds read low 0.926 | S. cerevisiae deletion strains, locus YJR075W, strain HOC1, active compounds read low 1.01 | S. cerevisiae deletion strains, locus YKL009W, strain mrt4, active compounds read low 1.1 | S. cerevisiae deletion strains, locus YKL068W, active compounds read low 1.01 | S. cerevisiae deletion strains, locus YKL085W, strain MDH1 (second series), active compounds read low 1.02 | S. cerevisiae deletion strains, locus YKL085W, strain MDH1, active compounds read low 1.02 | S. cerevisiae deletion strains, locus YKL160W, strain elf1, active compounds read low 0.968 | S. cerevisiae deletion strains, locus YKL190W, strain CNB1, active compounds read low 1.01 | S. cerevisiae deletion strains, locus YKR001C, strain vps1, active compounds read low 1.05 | S. cerevisiae deletion strains, locus YKR026C, strain gcn3, active compounds read low 0.978 | S. cerevisiae deletion strains, locus YKR091W, strain srl3, active compounds read low 0.972 | S. cerevisiae deletion strains, locus YLL001W, strain dnm1, active compounds read low 0.944 | S. cerevisiae deletion strains, locus YLL026W, active compounds read low 0.992 | S. cerevisiae deletion strains, locus YLL041C, strain sdh2, active compounds read low 0.978 | S. cerevisiae deletion strains, locus YLR027C, strain aat2, active compounds read low 0.969 | S. cerevisiae deletion strains, locus YLR039C, strain RIC1, active compounds read low 1.07 | S. cerevisiae deletion strains, locus YLR058C, strain SHM2, active compounds read low 1.01 | S. cerevisiae deletion strains, locus YLR102C, strain apc9, active compounds read low 1.02 | S. cerevisiae deletion strains, locus YLR113W, strain HOG1, active compounds read low 0.97 | S. cerevisiae deletion strains, locus YLR221C, strain rsa3, active compounds read low 0.965 | S. cerevisiae deletion strains, locus YLR258W, strain gsy2, active compounds read low 0.979 | S. cerevisiae deletion strains, locus YLR262C, strain YPT6 (second series), active compounds read low 0.971 | S. cerevisiae deletion strains, locus YLR262C, strain YPT6, active compounds read low 1.03 | S. cerevisiae deletion strains, locus YLR268W, strain sec22, active compounds read low 1.05 | S. cerevisiae deletion strains, locus YLR320W, strain mms22, active compounds read low 0.963 | S. cerevisiae deletion strains, locus YLR330W, strain CHS5, active compounds read low 1.01 | S. cerevisiae deletion strains, locus YLR342W, strain FKS1 (second series), active compounds read low 1.08 | S. cerevisiae deletion strains, locus YLR342W, strain FKS1, active compounds read low 0.973 | S. cerevisiae deletion strains, locus YLR357W, strain rsc2, active compounds read low 0.959 | S. cerevisiae deletion strains, locus YLR370C, strain arc18, active compounds read low 0.971 | S. cerevisiae deletion strains, locus YLR371W, strain rom2, active compounds read low 1.02 | S. cerevisiae deletion strains, locus YLR384C, strain iki3, active compounds read low 0.96 | S. cerevisiae deletion strains, locus YLR418C, strain cdc73, active compounds read low 1.06 | S. cerevisiae deletion strains, locus YML016C, strain PPZ1, active compounds read low 1.01 | S. cerevisiae deletion strains, locus YML032C, strain rad52, active compounds read low 1.04 | S. cerevisiae deletion strains, locus YML120C, strain ndi1, active compounds read low 0.97 | S. cerevisiae deletion strains, locus YML124C, strain tub3, active compounds read low 1.02 | S. cerevisiae deletion strains, locus YMR058W, strain fet3, active compounds read low 0.973 | S. cerevisiae deletion strains, locus YMR078C, strain ctf18, active compounds read low 1.01 | S. cerevisiae deletion strains, locus YMR125W, strain sto1, active compounds read low 0.958 | S. cerevisiae deletion strains, locus YMR129W, active compounds read low 0.976 | S. cerevisiae deletion strains, locus YMR205C, strain PFK2, active compounds read low 0.966 | S. cerevisiae deletion strains, locus YMR223W, strain ubp8, active compounds read low 1 | S. cerevisiae deletion strains, locus YMR231W, strain pep5, active compounds read low 0.971 | S. cerevisiae deletion strains, locus YMR263W, strain SAP30, active compounds read low 0.997 | S. cerevisiae deletion strains, locus YMR307W, strain GAS1, active compounds read low 1.05 | S. cerevisiae deletion strains, locus YNL067W, strain RPL9B, active compounds read low 0.998 | S. cerevisiae deletion strains, locus YNL071W, strain lat1, active compounds read low 0.973 | S. cerevisiae deletion strains, locus YNL128W, strain TEP1, active compounds read low 1.03 | S. cerevisiae deletion strains, locus YNL183C, strain NPR1, active compounds read low 0.962 | S. cerevisiae deletion strains, locus YNL209W, strain ssb2, active compounds read low 0.987 | S. cerevisiae deletion strains, locus YNL233W, strain BNI4, active compounds read low 1.01 | S. cerevisiae deletion strains, locus YNL248C, strain rpa49, active compounds read low 0.976 | S. cerevisiae deletion strains, locus YNL250W, strain rad50, active compounds read low 1.02 | S. cerevisiae deletion strains, locus YNL271C, strain bni1, active compounds read low 1.01 | S. cerevisiae deletion strains, locus YNL298W, strain CLA4, active compounds read low 1.03 | S. cerevisiae deletion strains, locus YNL307C, strain MCK1, active compounds read low 1.02 | S. cerevisiae deletion strains, locus YNL322C, strain KRE1 (second series), active compounds read low 0.97 | S. cerevisiae deletion strains, locus YNR049C, strain mso1, active compounds read low 0.979 | S. cerevisiae deletion strains, locus YNR052C, strain pop2, active compounds read low 1.01 | S. cerevisiae deletion strains, locus YOL012C, strain htz1 1.17 | S. cerevisiae deletion strains, locus YOL147C, strain pex11, active compounds read low 1.01 | S. cerevisiae deletion strains, locus YOR001W, strain rrp6, active compounds read low 0.995 | S. cerevisiae deletion strains, locus YOR061W, strain CKA2, active compounds read low 1.02 | S. cerevisiae deletion strains, locus YOR069W, strain VPS5, active compounds read low 1.01 | S. cerevisiae deletion strains, locus YOR070C, strain gyp1, active compounds read low 1 | S. cerevisiae deletion strains, locus YOR080W, strain dia2, active compounds read low 0.979 | S. cerevisiae deletion strains, locus YOR083W, strain WHI5, active compounds read low 0.964 | S. cerevisiae deletion strains, locus YOR106W, strain vam3, active compounds read low 0.96 | S. cerevisiae deletion strains, locus YOR136W, strain idh2, active compounds read low 1.03 | S. cerevisiae deletion strains, locus YOR144C, strain elg1, active compounds read low 1.01 | S. cerevisiae deletion strains, locus YOR184W, strain ser1, active compounds read low 1.03 | S. cerevisiae deletion strains, locus YOR231W, strain MKK1, active compounds read low 0.977 | S. cerevisiae deletion strains, locus YOR265W, strain rbl2, active compounds read low 0.989 | S. cerevisiae deletion strains, locus YOR270C, strain vph1, active compounds read low 0.985 | S. cerevisiae deletion strains, locus YOR290C, strain snf2, active compounds read low 0.913 | S. cerevisiae deletion strains, locus YOR316C, strain cot1, active compounds read low 1.02 | S. cerevisiae deletion strains, locus YPL051W, strain arl3, active compounds read low 0.97 | S. cerevisiae deletion strains, locus YPL055C, strain LGE1, active compounds read low 1.02 | S. cerevisiae deletion strains, locus YPL078C, strain atp4, active compounds read low 0.965 | S. cerevisiae deletion strains, locus YPL106C, strain sse1, active compounds read low 0.949 | S. cerevisiae deletion strains, locus YPL240C, strain hsp82, active compounds read low 0.986 | S. cerevisiae deletion strains, locus YPL256C, strain CLN2, active compounds read low 0.93 | S. cerevisiae deletion strains, locus YPR119W, strain clb2, active compounds read low 1.02 | S. cerevisiae deletion strains, locus YPR141C, strain kar3, active compounds read low 1.03 | S. cerevisiae deletion strains, locus YPR163C, strain tif3, active compounds read low 1.02 | S. cerevisiae deletion strains, locus YPR167C, strain met16, active compounds read low 1.05 | S. cerevisiae deletion strains, strain wtn01, active compounds read low 1.06 | S. cerevisiae strains, strain wild type, active compounds read low 1.01

From PubChem BioAssay AID1159580 (chemical genetic matrix, 2015)
